ChEMBL document CHEMBL1961873, “Compounds: GSK PKIS; Assays: Nanosyn kinase panel” (2012)

Legend:
[1] = biological target: Tyrosine-protein kinase Fer (Homo sapiens) (UniProt P16591); conditions: at 1 µM
[2] = biological target: Tyrosine-protein kinase Fes/Fps (Homo sapiens) (UniProt P07332); conditions: at 0.1 µM
[3] = biological target: Tyrosine-protein kinase Fes/Fps (Homo sapiens) (UniProt P07332); conditions: at 1 µM
[4] = biological target: Fibroblast growth factor receptor 1 (Homo sapiens) (UniProt P11362); conditions: at 0.1 µM
[5] = biological target: Fibroblast growth factor receptor 1 (Homo sapiens) (UniProt P11362); conditions: at 1 µM
[6] = biological target: Fibroblast growth factor receptor 2 (Homo sapiens) (UniProt P21802); conditions: at 0.1 µM
[7] = biological target: Fibroblast growth factor receptor 2 (Homo sapiens) (UniProt P21802); conditions: at 1 µM
[8] = biological target: Fibroblast growth factor receptor 3 (Homo sapiens) (UniProt P22607); conditions: at 0.1 µM
[9] = biological target: Fibroblast growth factor receptor 3 (Homo sapiens) (UniProt P22607); conditions: at 1 µM
[10] = biological target: Fibroblast growth factor receptor 4 (Homo sapiens) (UniProt P22455); conditions: at 0.1 µM
[11] = biological target: Fibroblast growth factor receptor 4 (Homo sapiens) (UniProt P22455); conditions: at 1 µM
[12] = biological target: Tyrosine-protein kinase Fgr (Homo sapiens) (UniProt P09769); conditions: at 0.1 µM
[13] = biological target: Tyrosine-protein kinase Fgr (Homo sapiens) (UniProt P09769); conditions: at 1 µM
[14] = biological target: Vascular endothelial growth factor receptor 1 (Homo sapiens) (UniProt P17948); conditions: at 0.1 µM
[15] = biological target: Vascular endothelial growth factor receptor 1 (Homo sapiens) (UniProt P17948); conditions: at 1 µM
[16] = biological target: Receptor-type tyrosine-protein kinase FLT3 (Homo sapiens) (UniProt P36888); conditions: at 0.1 µM
[17] = biological target: Receptor-type tyrosine-protein kinase FLT3 (Homo sapiens) (UniProt P36888); conditions: at 1 µM
[18] = test system: T1, Receptor-type tyrosine-protein kinase FLT3 (Homo sapiens), P36888 [D835Y]; conditions: at 0.1 µM
T1 sequence (whole entry): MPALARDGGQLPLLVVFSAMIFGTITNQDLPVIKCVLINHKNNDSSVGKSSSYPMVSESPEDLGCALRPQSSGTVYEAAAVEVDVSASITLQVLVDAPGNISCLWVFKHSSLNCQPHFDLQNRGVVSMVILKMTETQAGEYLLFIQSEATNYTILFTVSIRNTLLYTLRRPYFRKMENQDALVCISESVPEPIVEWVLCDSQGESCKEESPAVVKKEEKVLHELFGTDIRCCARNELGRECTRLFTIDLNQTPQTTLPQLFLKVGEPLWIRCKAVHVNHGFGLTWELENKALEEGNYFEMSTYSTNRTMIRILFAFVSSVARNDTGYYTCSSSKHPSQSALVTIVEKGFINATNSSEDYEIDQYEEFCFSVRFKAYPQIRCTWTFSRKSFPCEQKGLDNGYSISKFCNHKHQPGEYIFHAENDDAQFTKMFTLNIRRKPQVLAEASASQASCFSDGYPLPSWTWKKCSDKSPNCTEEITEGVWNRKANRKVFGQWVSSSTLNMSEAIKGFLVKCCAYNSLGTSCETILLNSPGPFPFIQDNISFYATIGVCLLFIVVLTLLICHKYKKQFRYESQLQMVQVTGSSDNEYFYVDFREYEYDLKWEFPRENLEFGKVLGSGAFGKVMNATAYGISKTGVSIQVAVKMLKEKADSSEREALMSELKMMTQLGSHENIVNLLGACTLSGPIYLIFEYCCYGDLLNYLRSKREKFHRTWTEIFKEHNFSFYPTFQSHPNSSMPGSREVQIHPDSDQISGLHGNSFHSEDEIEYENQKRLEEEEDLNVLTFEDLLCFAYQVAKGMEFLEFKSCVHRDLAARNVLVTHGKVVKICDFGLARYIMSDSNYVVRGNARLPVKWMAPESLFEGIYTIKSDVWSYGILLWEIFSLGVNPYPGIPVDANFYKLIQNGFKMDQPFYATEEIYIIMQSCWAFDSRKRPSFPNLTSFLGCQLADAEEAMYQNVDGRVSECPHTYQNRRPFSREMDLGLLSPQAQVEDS

[19] = biological target: Non-receptor tyrosine-protein kinase TYK2 (Homo sapiens) (UniProt P29597); conditions: at 1 µM;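 note: values are mean percent inhibition of TYK2 kinase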
[20] = biological target: T2, Tyrosine-protein kinase receptor TYRO3 (Homo sapiens) (UniProt Q06418); conditions: at 0.1 µM;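 note: reported percentages are averaged inhibition values of TYRO3 kinase activity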
T2 sequence (whole entry): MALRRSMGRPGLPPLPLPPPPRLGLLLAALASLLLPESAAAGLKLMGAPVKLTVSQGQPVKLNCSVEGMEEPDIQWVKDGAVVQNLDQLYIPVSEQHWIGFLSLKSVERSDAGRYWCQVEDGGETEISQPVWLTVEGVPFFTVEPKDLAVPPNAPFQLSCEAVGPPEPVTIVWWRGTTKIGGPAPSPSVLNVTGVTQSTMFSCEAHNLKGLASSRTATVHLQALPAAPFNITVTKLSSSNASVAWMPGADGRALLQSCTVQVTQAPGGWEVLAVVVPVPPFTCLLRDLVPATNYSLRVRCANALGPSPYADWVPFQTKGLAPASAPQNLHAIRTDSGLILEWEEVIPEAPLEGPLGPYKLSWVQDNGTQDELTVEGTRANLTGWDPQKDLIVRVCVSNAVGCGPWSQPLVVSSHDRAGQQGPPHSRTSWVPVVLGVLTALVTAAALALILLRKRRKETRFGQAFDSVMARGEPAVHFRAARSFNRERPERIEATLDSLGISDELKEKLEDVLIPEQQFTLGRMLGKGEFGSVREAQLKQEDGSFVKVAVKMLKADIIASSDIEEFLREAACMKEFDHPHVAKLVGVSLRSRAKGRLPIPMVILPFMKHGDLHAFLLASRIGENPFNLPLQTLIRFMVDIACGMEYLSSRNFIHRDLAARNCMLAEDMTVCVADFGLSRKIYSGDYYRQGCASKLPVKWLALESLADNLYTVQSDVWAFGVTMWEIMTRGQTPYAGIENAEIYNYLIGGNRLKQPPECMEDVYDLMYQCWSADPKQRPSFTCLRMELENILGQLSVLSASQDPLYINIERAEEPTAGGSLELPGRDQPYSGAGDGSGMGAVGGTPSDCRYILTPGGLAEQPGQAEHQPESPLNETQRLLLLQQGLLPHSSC

Chain of Non-receptor tyrosine-protein kinase TYK2 (Homo sapiens) (P29597 whole entry): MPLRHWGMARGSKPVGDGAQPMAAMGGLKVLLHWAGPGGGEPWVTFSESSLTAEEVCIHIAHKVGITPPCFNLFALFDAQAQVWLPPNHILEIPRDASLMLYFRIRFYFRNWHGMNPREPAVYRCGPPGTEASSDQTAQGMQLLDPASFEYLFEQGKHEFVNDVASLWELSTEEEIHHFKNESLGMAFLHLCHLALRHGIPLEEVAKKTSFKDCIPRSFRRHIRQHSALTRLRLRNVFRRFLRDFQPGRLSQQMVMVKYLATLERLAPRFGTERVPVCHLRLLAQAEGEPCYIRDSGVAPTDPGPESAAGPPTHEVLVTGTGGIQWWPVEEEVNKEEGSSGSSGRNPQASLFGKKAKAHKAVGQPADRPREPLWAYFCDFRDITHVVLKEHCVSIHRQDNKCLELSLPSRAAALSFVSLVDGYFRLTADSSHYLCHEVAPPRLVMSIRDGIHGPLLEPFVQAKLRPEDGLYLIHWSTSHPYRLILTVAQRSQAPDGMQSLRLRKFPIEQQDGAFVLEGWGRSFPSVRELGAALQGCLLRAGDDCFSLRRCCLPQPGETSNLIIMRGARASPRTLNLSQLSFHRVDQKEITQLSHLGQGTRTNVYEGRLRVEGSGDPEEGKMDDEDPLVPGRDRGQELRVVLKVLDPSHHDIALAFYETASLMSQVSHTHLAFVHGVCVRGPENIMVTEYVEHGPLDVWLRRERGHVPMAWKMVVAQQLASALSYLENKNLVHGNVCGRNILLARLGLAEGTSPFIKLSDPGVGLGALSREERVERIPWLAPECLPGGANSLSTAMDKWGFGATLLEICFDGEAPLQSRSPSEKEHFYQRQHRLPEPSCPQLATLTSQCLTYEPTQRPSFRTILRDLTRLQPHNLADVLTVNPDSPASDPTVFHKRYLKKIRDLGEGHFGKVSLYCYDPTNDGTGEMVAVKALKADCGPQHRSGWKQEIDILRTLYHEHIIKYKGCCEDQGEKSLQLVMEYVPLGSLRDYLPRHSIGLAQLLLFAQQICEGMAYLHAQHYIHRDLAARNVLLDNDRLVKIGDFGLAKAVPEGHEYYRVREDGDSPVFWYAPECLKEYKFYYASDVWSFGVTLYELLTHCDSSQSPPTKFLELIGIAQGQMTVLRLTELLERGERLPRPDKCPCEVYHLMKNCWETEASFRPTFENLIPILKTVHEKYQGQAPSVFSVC
Chain of Tyrosine-protein kinase Fer (Homo sapiens) (P16591 whole entry, looked up): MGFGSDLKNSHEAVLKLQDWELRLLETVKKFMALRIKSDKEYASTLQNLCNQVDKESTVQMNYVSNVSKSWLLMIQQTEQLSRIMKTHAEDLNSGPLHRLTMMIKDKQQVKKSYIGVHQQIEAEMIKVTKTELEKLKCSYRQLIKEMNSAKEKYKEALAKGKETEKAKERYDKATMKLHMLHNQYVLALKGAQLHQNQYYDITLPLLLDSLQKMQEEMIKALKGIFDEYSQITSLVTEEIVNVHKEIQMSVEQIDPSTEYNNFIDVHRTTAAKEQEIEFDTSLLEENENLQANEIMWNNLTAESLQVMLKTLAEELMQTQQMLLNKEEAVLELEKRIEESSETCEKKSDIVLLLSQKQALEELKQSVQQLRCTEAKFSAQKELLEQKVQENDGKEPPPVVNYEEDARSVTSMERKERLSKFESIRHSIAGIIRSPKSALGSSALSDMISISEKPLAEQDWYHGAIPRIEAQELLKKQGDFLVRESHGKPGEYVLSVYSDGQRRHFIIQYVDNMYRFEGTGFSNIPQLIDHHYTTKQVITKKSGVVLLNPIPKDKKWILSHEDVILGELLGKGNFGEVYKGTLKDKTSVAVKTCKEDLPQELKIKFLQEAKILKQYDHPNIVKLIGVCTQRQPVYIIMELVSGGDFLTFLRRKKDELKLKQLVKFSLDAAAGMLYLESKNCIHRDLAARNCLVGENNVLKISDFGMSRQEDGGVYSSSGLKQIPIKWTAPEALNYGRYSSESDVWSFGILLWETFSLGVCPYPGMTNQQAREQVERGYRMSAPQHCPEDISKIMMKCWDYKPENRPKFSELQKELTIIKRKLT
Chain of Vascular endothelial growth factor receptor 1 (Homo sapiens) (P17948 whole entry): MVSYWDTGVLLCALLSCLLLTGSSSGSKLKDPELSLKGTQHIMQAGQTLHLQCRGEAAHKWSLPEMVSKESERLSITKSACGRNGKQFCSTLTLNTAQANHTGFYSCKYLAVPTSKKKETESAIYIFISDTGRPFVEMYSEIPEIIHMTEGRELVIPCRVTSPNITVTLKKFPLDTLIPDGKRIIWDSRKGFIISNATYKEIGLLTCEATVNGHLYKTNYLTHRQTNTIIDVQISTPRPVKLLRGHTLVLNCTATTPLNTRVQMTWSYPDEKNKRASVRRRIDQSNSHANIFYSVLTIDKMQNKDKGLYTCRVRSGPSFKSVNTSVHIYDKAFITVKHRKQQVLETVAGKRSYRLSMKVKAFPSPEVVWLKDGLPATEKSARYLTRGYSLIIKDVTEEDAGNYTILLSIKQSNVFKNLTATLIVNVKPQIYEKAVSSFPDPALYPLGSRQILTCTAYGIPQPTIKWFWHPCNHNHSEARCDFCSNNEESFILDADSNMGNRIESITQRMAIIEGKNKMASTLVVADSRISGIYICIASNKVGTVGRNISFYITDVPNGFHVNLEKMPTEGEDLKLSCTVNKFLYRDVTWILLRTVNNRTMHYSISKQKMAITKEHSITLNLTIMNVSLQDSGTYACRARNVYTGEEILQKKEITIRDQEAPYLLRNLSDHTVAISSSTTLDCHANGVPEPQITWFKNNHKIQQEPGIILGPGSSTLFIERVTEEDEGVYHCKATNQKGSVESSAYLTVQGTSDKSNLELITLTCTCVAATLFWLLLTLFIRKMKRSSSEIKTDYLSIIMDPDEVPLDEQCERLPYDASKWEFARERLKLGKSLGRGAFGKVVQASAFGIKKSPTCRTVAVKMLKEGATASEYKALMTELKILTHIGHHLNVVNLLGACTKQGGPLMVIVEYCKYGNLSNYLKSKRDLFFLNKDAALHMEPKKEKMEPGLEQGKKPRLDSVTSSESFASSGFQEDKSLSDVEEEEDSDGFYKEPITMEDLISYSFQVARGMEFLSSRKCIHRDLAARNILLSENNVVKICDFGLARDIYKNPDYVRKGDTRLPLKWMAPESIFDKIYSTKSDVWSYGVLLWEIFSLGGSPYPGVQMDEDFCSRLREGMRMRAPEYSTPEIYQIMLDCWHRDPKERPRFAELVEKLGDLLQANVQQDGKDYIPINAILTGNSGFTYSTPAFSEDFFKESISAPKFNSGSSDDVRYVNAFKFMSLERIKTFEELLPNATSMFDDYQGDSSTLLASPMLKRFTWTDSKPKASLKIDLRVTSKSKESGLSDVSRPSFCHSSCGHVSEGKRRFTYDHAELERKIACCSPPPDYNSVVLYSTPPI
Chain of Fibroblast growth factor receptor 2 (Homo sapiens) (P21802 22-821 limits assumed): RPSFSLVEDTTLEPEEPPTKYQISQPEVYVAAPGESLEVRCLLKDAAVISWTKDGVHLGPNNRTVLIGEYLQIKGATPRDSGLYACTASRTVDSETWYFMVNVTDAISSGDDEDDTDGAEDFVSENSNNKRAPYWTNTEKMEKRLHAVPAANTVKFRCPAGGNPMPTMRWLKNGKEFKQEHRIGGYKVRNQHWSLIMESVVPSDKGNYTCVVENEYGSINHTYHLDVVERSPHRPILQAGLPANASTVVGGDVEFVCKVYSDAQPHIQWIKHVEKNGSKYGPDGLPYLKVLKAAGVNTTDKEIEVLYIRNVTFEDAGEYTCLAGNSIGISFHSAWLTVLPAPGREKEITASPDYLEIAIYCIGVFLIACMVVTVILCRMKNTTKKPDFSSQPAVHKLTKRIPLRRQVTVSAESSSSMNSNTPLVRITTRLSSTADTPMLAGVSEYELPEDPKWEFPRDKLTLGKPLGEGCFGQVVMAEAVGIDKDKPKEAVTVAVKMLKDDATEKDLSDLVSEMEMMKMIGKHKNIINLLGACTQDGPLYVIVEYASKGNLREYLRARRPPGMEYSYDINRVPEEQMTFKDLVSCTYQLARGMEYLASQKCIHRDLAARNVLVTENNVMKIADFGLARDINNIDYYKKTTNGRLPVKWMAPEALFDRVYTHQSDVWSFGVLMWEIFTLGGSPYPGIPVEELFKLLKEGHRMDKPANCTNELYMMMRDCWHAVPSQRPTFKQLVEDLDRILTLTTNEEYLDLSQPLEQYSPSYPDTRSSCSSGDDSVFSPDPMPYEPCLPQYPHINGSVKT
Chain of Fibroblast growth factor receptor 4 (Homo sapiens) (P22455 22-802 limits assumed): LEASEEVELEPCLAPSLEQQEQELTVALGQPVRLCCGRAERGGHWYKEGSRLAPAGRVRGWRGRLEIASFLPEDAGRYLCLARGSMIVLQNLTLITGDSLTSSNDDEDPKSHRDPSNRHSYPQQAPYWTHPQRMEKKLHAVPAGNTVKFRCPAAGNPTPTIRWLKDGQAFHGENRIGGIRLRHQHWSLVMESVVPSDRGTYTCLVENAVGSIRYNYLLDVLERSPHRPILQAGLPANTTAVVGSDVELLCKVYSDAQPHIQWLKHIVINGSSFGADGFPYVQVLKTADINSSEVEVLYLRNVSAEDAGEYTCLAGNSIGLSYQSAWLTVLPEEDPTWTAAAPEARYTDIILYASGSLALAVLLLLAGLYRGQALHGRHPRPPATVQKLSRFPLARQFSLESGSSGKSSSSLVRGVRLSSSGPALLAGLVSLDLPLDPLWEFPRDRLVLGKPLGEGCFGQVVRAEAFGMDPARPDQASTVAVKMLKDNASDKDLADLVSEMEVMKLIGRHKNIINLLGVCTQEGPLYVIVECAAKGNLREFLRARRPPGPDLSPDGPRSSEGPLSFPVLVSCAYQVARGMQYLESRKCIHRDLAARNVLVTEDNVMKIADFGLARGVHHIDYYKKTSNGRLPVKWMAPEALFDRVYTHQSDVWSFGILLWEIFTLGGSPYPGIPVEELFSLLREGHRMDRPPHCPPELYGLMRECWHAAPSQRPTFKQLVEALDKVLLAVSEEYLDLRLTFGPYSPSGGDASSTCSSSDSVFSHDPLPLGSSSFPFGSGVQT

Compound	inhibition [1] [%]	inhibition [2] [%]	inhibition [3] [%]	inhibition [4] [%]	inhibition [5] [%]	inhibition [6] [%]	inhibition [7] [%]	inhibition [8] [%]	inhibition [9] [%]	inhibition [10] [%]	inhibition [11] [%]	inhibition [12] [%]	inhibition [13] [%]	inhibition [14] [%]	inhibition [15] [%]	inhibition [16] [%]	inhibition [17] [%]	inhibition [18] [%]	inhibition [19] [%]	inhibition [20] [%]
COc1ccc2[nH]c3c4[nH]c5ccc(OC)cc5c4c4c(c3c2c1)C(=O)NC4=O	67.7	3.43	10.4	1.76	3.2	4.75	16.4	7.7	15.2	2.26	3.95	10.8	28	2.46	19.2	28.6	79.1	65	-0.6	17.1
CCN(CC)S(=O)(=O)c1ccc(OC)c(Nc2ncc(-c3ccccc3)o2)c1	4.52	0.12	-0.42	0.18	23.7	15	54.6	18.4	59.5	2.44	3.57	10.4	38.8	7.45	30.6	10.2	53.4	17.9	0.12	8.1
CCCN(CCS(C)(=O)=O)Cc1ccc(-c2ccc3ncnc(Nc4ccc(OCc5cccc(F)c5)c(Cl)c4)c3c2)o1	5.25	1.38	1.43	3.02	2.95	-0.3	2.2	3.56	2.41	1.61	3.7	3.69	7.51	-1	1.07	0.88	1.93	1.48	-0.78	2.08
Nc1ncc(-c2cccc(S(N)(=O)=O)c2)c2scc(-c3ccc(F)c(Cl)c3)c12	30	4	7.1	2.01	16.1	8.86	32.8	6.12	23.3	2.27	5.88	10.9	45.8	4.56	14.9	1.34	5.98	-3.2	-2.5	4.05
Cc1ccc(O)cc1Nc1ccnc2cc(-c3ccccn3)ccc12	8.05	4.23	8.97	15.1	46.6	12.8	43.2	8.93	25.8	9.41	30.8	52.2	82.7	82.1	95.7	3.74	4.17	1.48	-4	4.12
COc1cc(/C=N/Nc2ncnc3[nH]ncc23)ccc1O	14.3	2.22	7.19	1.55	7.94	4.76	16.9	5.91	19	-1.95	2.77	12.4	52.6	2.92	10.6	3.29	17.4	3.54	4.1	4.61
